Laboratory results reported in article PMC5540273 (PLoS ONE, 2017).

The compounds below were run on CIT. Conditions: concentration: 1 μM, replicates: in singlicate; n = 1.
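Note: KINOMEscan kinase panel screen.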

| Structure (SMILES) | %Inh [%] |
| --- | --- |
| Nc1nccc2scc(-c3ccc4c(c3)CCN4C(=O)Cc3ccccc3)c12 [GSK2576924] | 46 |
| CCC(=O)c1c(-c2ccccc2)c2cc(Cl)ccc2c(=O)n1Cc1cc(S(C)(=O)=O)n(CC(F)F)n1 | 0 |
| O=c1cc(N2CCOCC2)nc2n(Cc3ccc(F)c(Cl)c3)ccn12 [GSK2297099] | 4 |
| Fc1cccc(CSc2nnc(-c3ccc4c(c3)CCO4)o2)c1 | 0 |
| Cc1cccc(-c2nc(Nc3ccc4c(cnn4C)c3)c3ccccc3n2)n1 [GW876731] | 12 |
| COc1cccc(C2=C(Nc3cccc(C(=O)O)c3)C(=O)NC2=O)c1 [SB-390770] | 39 |
| Nc1ncnc2c1ncn2-c1cccc2ccccc12 [SKF-97184] | 35 |
| Nc1ncnc2c1ncn2-c1ccc(Cl)cc1 [AH2635] | 26 |
| COc1cc2ncn(-c3cc(OCc4ccncc4)c(C(N)=O)s3)c2cc1OC [GSK336313] | 10 |
| Cl.c1ccc(Cn2cnc3cc(Nc4ncnc5ccccc45)ccc32)cc1 [GW272142] | 0 |
| C[C@@H]1CC[C@H](C(=O)NC2CCCCC2)CN1c1cc(-c2ccc3c(N)n[nH]c3c2)nc(N)n1 [GSK2291363] | 24 |
| Nc1n[nH]c2ncc(-c3ccccc3)cc12 [SB-517081] | 29 |
| CN1C(=O)C(Nc2cc(Cl)c(O)c(Cl)c2)=C(c2ccc(Cl)cc2)C1=O [SB-404321] | 38 |
| COc1ccc(-c2cc3c(C)nc(N)nc3n([C@H]3CC[C@H](O)CC3)c2=O)cn1 | 0 |
| COc1cc(Nc2nccc(N3CCC(NC(=O)C4COc5ccccc5O4)C3)n2)cc(OC)c1OC (centres unmarked) [GSK1379761] | 33 |
| CC(C)(C)c1ccc(C(=O)Nc2cn3cc(-c4ccccc4)ccc3n2)cc1 | 2 |
| CN1C(=O)C(Nc2ccccc2)=C(c2ccccc2)C1=O [SB-300079] | 4 |
| CCC(=O)c1c(-c2ccccc2)c2cc(Cl)ccc2c(=O)n1Cc1ccc(C(=O)O)cc1 | 0 |
| CCS(=O)c1ccc(-c2coc3ccc(-c4nnc(C)o4)cc23)cc1 (centres unmarked) | 2 |

| Structure (SMILES) | %Inh [%] |
| --- | --- |
| COc1cc(Nc2nccc(N3CCC(NC(=O)C(C)c4ccc(Cl)cc4)C3)n2)cc(OC)c1OC (centres unmarked) [GSK1379757] | 9 |
| COc1cccc(-n2cnc3c(N)ncnc32)c1 [SKF-97416] | 8 |
| OCCCNc1nccc(-c2c(-c3cccc(C(F)(F)F)c3)nn3cc(C(F)(F)F)ccc23)n1 [GW630813] | 0 |
| COc1cc2nccc(Nc3cccc(Oc4ccccc4)c3)c2cc1OC.Cl [GW284543] | 0 |
| CN(C)c1cc(-c2ccc3c(N)n[nH]c3c2)nc(N)n1 [GSK2219329] | 23 |
| Cl.NS(=O)(=O)c1cccc(Nc2cc(-c3ccc(F)cc3)n[nH]2)c1 [GW824645] | 2 |
| Nc1nc(N)c2nc(-c3ccccc3)[nH]c2n1 [SKF-12778] | 17 |
| COc1cc2ncn(-c3cc(OCc4ccc(S(C)(=O)=O)cc4)c(C(N)=O)s3)c2cc1OC [GW869979] | 29 |
| COc1ccc(-c2cc3c(C)nc(N)nc3n([C@H]3CC[C@H](OCCO)CC3)c2=O)cn1 | 0 |
| CCn1c(-c2nonc2N)nc2ccccc21 [SB-693162/GW549034] | 31 |
| COc1cc2ncn(-c3cc(OCCCc4ccccc4)c(C(N)=O)s3)c2cc1OC [GSK205189] | 10 |
| COc1ccc(CNC(=O)NC2CCN(c3ccnc(Nc4ccc(F)cc4)n3)C2)cc1 (centres unmarked) [GSK1379706] | 9 |
| Cc1ccccc1COc1cc(-n2cnc3cc(Cl)ccc32)sc1C(N)=O [GW813349] | 21 |
| Nc1n[nH]c2nnc(-c3ccccc3)c(-c3ccccc3)c12 [GW554060] | 26 |
| Cc1nnc(-c2ccc3ncn(-c4ccc(S(C)=O)cc4)c3c2)o1 (centres unmarked) | 35 |
| CCc1ccc(-c2ccc3c(c2)-c2nn(C)cc2S(=O)(=O)N3C)cc1 | 0 |
| Cc1c(Cn2c(C)nn3c(=O)cc(N4CCO[C@H](C)C4)nc23)cccc1C(F)(F)F [GSK2373690] | 1 |
| CCc1nc(-c2cccc(C)c2)c(-c2ccncc2)s1 | 72 |

These compounds were tested on CLK1. Conditions: concentration: 1 μM, replicates: in singlicate; n = 1.

| Structure (SMILES) | %Inh [%] |
| --- | --- |
| Nc1nccc2scc(-c3ccc4c(c3)CCN4C(=O)Cc3ccccc3)c12 [GSK2576924] | 34 |
| CCC(=O)c1c(-c2ccccc2)c2cc(Cl)ccc2c(=O)n1Cc1cc(S(C)(=O)=O)n(CC(F)F)n1 | 8 |
| O=c1cc(N2CCOCC2)nc2n(Cc3ccc(F)c(Cl)c3)ccn12 [GSK2297099] | 63 |
| Fc1cccc(CSc2nnc(-c3ccc4c(c3)CCO4)o2)c1 | 73 |
| Cc1cccc(-c2nc(Nc3ccc4c(cnn4C)c3)c3ccccc3n2)n1 [GW876731] | 0 |
| COc1cccc(C2=C(Nc3cccc(C(=O)O)c3)C(=O)NC2=O)c1 [SB-390770] | 9 |
| Nc1ncnc2c1ncn2-c1cccc2ccccc12 [SKF-97184] | 0 |
| Nc1ncnc2c1ncn2-c1ccc(Cl)cc1 [AH2635] | 28 |
| COc1cc2ncn(-c3cc(OCc4ccncc4)c(C(N)=O)s3)c2cc1OC [GSK336313] | 42 |
| Cl.c1ccc(Cn2cnc3cc(Nc4ncnc5ccccc45)ccc32)cc1 [GW272142] | 27 |
| C[C@@H]1CC[C@H](C(=O)NC2CCCCC2)CN1c1cc(-c2ccc3c(N)n[nH]c3c2)nc(N)n1 [GSK2291363] | 40 |
| Nc1n[nH]c2ncc(-c3ccccc3)cc12 [SB-517081] | 21 |
| CN1C(=O)C(Nc2cc(Cl)c(O)c(Cl)c2)=C(c2ccc(Cl)cc2)C1=O [SB-404321] | 22 |
| COc1ccc(-c2cc3c(C)nc(N)nc3n([C@H]3CC[C@H](O)CC3)c2=O)cn1 | 0 |
| COc1cc(Nc2nccc(N3CCC(NC(=O)C4COc5ccccc5O4)C3)n2)cc(OC)c1OC (centres unmarked) [GSK1379761] | 3 |
| CC(C)(C)c1ccc(C(=O)Nc2cn3cc(-c4ccccc4)ccc3n2)cc1 | 33 |
| CN1C(=O)C(Nc2ccccc2)=C(c2ccccc2)C1=O [SB-300079] | 0 |
| CCC(=O)c1c(-c2ccccc2)c2cc(Cl)ccc2c(=O)n1Cc1ccc(C(=O)O)cc1 | 0 |
| CCS(=O)c1ccc(-c2coc3ccc(-c4nnc(C)o4)cc23)cc1 (centres unmarked) | 0 |

| Structure (SMILES) | %Inh [%] |
| --- | --- |
| COc1cc(Nc2nccc(N3CCC(NC(=O)C(C)c4ccc(Cl)cc4)C3)n2)cc(OC)c1OC (centres unmarked) [GSK1379757] | 22 |
| COc1cccc(-n2cnc3c(N)ncnc32)c1 [SKF-97416] | 6 |
| OCCCNc1nccc(-c2c(-c3cccc(C(F)(F)F)c3)nn3cc(C(F)(F)F)ccc23)n1 [GW630813] | 9 |
| COc1cc2nccc(Nc3cccc(Oc4ccccc4)c3)c2cc1OC.Cl [GW284543] | 21 |
| CN(C)c1cc(-c2ccc3c(N)n[nH]c3c2)nc(N)n1 [GSK2219329] | 45 |
| Cl.NS(=O)(=O)c1cccc(Nc2cc(-c3ccc(F)cc3)n[nH]2)c1 [GW824645] | 0 |
| Nc1nc(N)c2nc(-c3ccccc3)[nH]c2n1 [SKF-12778] | 36 |
| COc1cc2ncn(-c3cc(OCc4ccc(S(C)(=O)=O)cc4)c(C(N)=O)s3)c2cc1OC [GW869979] | 17 |
| COc1ccc(-c2cc3c(C)nc(N)nc3n([C@H]3CC[C@H](OCCO)CC3)c2=O)cn1 | 0 |
| CCn1c(-c2nonc2N)nc2ccccc21 [SB-693162/GW549034] | 0 |
| COc1cc2ncn(-c3cc(OCCCc4ccccc4)c(C(N)=O)s3)c2cc1OC [GSK205189] | 19 |
| COc1ccc(CNC(=O)NC2CCN(c3ccnc(Nc4ccc(F)cc4)n3)C2)cc1 (centres unmarked) [GSK1379706] | 16 |
| Cc1ccccc1COc1cc(-n2cnc3cc(Cl)ccc32)sc1C(N)=O [GW813349] | 18 |
| Nc1n[nH]c2nnc(-c3ccccc3)c(-c3ccccc3)c12 [GW554060] | 23 |
| Cc1nnc(-c2ccc3ncn(-c4ccc(S(C)=O)cc4)c3c2)o1 (centres unmarked) | 46 |
| CCc1ccc(-c2ccc3c(c2)-c2nn(C)cc2S(=O)(=O)N3C)cc1 | 0 |
| Cc1c(Cn2c(C)nn3c(=O)cc(N4CCO[C@H](C)C4)nc23)cccc1C(F)(F)F [GSK2373690] | 27 |
| CCc1nc(-c2cccc(C)c2)c(-c2ccncc2)s1 | 13 |
